# According to PubChem BioAssay AID2314 (National Center for Advancing Translational Sciences (NCATS), 2010):
# In all, about 300,000 compounds went through this assay and about 37,000 (12%) were called active. Many of the other results were omitted from the sample, so actives are more common in it than they were. A number with no mark means an inactive call. No stated cut-off is given here; in the data, active means max response mostly above about 13% (no sharp cut-off); inactive means mostly below about 14%.
# Experiment: Cycloheximide Counterscreen for Small Molecule Inhibitors of Shiga Toxin; further: read at 38.3 µM for the half of the compounds with a filed dose; 0% is about no effect
# Details: cell reporter, cycloheximide protein synthesis inhibition counterscreen; stronger effect = higher value
row,Compound,max response
1,COCCn1c(SCC(=O)Nc2cc(OC)ccc2OC)nc2c(c1=O)SC(C)C2 (configuration not stated),-1.66%
2,CCC(=O)Nc1ccc(C(=O)Nc2cc(C)on2)cc1,17.5% (active)
3,NNC(=O)c1ccc(Cl)cc1Cl,9.54%
4,CC1CC(=O)N(CC(=O)Nc2cccc(Cl)c2)c2ccccc2S1(=O)=O (configuration not stated),-1.52%
5,Cc1cc(=O)oc2cc(OCC3CC(c4ccccc4Cl)=NO3)ccc12 (configuration not stated),13.7%
6,CC(C)(C)SCCNC(=O)c1cccc([N+](=O)[O-])c1,19.6% (active)
7,CCOCCCNC(=O)c1ccc(CS(=O)(=O)c2cccc(C(F)(F)F)c2)o1,-3%
8,CS(=O)(=O)Nc1ccc(C2=NN(S(C)(=O)=O)C(c3cccs3)C2)cc1 (configuration not stated),33.7% (active)
9,COc1ccccc1-c1nnc(SCC(=O)Nc2ccccc2)o1,11.4% (active)
10,O=C(CSc1ccc(-c2ccc(Br)cc2)nn1)NCC1CCCO1 (configuration not stated),-3.31%
11,CCc1ccc(NC(=O)CN2C(=O)COc3ccc(S(=O)(=O)N4CCCC4)cc32)cc1,-7.9%
12,O=C1CCCc2nn(-c3ccccc3)nc21,31.9% (active)
13,O=C(CSc1nnc(-c2c[nH]c3ccccc23)o1)c1ccccc1,8.16%
14,O=C(NCCCN1CCOCC1)c1ccccc1NS(=O)(=O)c1ccc(Br)cc1,2.08%
15,Cc1nnc(NCCO)c2ccccc12,4.14%
16,COc1cccc(Nc2nc(N)c([N+](=O)[O-])c(NCc3ccco3)n2)c1,19.4% (active)
17,COc1ccc(CN2CCC(=O)c3ccccc3S2(=O)=O)cc1,-4.16%
18,Cc1cc(C(=O)NNC(=S)NC(C)c2ccccc2)cs1 (configuration not stated),-2.7%
19,COc1ccc(CNC(=O)CN(c2ccc(OC)c(Cl)c2)S(=O)(=O)c2ccc(C)cc2)cc1,6.81%
20,Cc1ccc(C(=O)NN(CCC#N)C2=NS(=O)(=O)c3ccccc32)cc1,0.601%
21,Cc1ccc(S(=O)(=O)N2CCN(C(=O)c3cccs3)CC2)cc1,-2.84%
22,Cc1ccc(C)c(NC(=S)NNC(=S)Nc2ccc(C(C)C)cc2)c1,31% (active)
23,CCOc1ccccc1-c1nc(CN2CCC(C(=O)N3CCOCC3)CC2)c(C)o1,5.66%
24,O=C(Cc1ccccc1)N1CCN(S(=O)(=O)c2ccc([N+](=O)[O-])cc2)CC1,-3.27%
25,CCc1cccc(C)c1NS(=O)(=O)c1c(C)nc2sccn2c1=O,-1.71%

row,Compound,max response
1,Cc1cc(C)cc(N(CC(=O)NC2CCCC2)C(=O)CCC(=O)Nc2nccs2)c1,-5.07%
2,Cc1nnc(-c2ccc(Oc3ccc(C)c(C)c3)c([N+](=O)[O-])c2)o1,4.56%
3,COc1ccc(OCCCC(=O)NCCc2ccccc2)cc1,-2.28%
4,Cn1c(/C(C#N)=C2/CCCCCN2)nc2ccccc21,9.03%
5,O=c1oc2ccccc2cc1-c1csc(Nc2ccc(O)cc2)n1,46% (active)
6,N#Cc1c(NC(=O)c2ccc(N3CCOCC3)c([N+](=O)[O-])c2)sc2c1CCCC2,1.18%
7,COc1ccc(-c2nc(CN3CCN(c4ncccn4)CC3)c(C)o2)cc1C,-2.33%
8,CCc1nccn1CCC(=O)N1CCCC(N2CCN(c3ccccc3F)CC2)C1 (configuration not stated),15.2%
9,O=C(NC(=S)Nc1cccc2c(O)cccc12)c1cccc(Br)c1,-1.87%
10,COc1ccccc1OCCCC(=O)Nc1ccc2c(c1)OCCO2,32.1% (active)
11,COc1ccccc1C(C)NC(=O)Cc1ccsc1 (configuration not stated),5.18%
12,CCn1c(SCC(=O)Nc2nc3ccc(OC)cc3s2)nnc1-c1ccoc1C,23.1% (active)
13,CC(Sc1nnc(-c2ccccc2F)n1C1CC1)C(N)=O (configuration not stated),-2.7%
14,COc1cccc(-c2nc3ccc(N4CCN(C)CC4)cc3[nH]2)c1,-9.87%
15,COc1ccc(C(=O)COC(=O)c2nn(C)c(=O)c3ccccc23)c(OC)c1,4.36%
16,CSCC(=O)N1CCCC(C(=O)c2cc(F)ccc2F)C1 (configuration not stated),5.48%
17,S=c1[nH]ccn1-c1ccc(Cl)cc1,-4.55%
18,CC1CCN(C(=S)c2ccc(-c3ccc(Cl)cc3Cl)o2)CC1,8.41%
19,Cc1ccc(-c2cc(C(=O)N/N=C/C=C/c3ccccc3)n[nH]2)o1,-1.74%
20,CCCn1c(C)cc(C(=O)COC(=O)c2c(C)nn(-c3ccccc3)c2C)c1C,32.3% (active)
21,COc1ccc(C2(C)NC(=O)N(CC(=O)c3ccc4c(c3)OCO4)C2=O)cc1 (configuration not stated),1.46%
22,COc1ccc(C)cc1N(CC(=O)NC(C)c1ccccc1)S(C)(=O)=O (configuration not stated),5.61%
23,CCCCn1c(N)c(N(CCC(C)C)C(=O)c2ccc([N+](=O)[O-])o2)c(=O)[nH]c1=O,-1.97%
24,Cc1c(C)c(C)c(S(=O)(=O)N2CCC3(CC2)OCCO3)c(C)c1C,-1.61%
25,CS(=O)(=O)N1CCN(CC(=O)NC2CCCC2)CC1,2.24%

row,Compound,max response
1,Cc1cc(NC(=O)CSc2nc3c(cc2C#N)CCCCC3)no1,14.6% (active)
2,CCCCN1C(=O)/C(=C2/C=CC=CN2C)SC1=S,18.7% (active)
3,Cc1cc(-n2cnc(-c3cn(C)nc3C)n2)no1,21.3% (active)
4,CCCSc1nc2[nH]ncc2c(=O)[nH]1,-7.37%
5,COc1cccc(NS(=O)(=O)c2ccc(-c3coc(C)n3)cc2)c1,15.9%
6,O=C(C1CCCO1)N(c1ccc(F)cc1)C1C=CS(=O)(=O)C1 (configuration not stated),-9.85%
7,Cc1ccccc1-n1c(C)cc(/C=N/NC(=O)c2ccc(CN3CCOCC3)cc2)c1C,1.39%
8,CC(C)C[C@@H](CO)N1CCN(Cc2ccc(O)cc2)CCC1=O,-1.97%
9,CONc1nc2nonc2nc1NOC,-2.64%
10,Cc1ccc(C(=O)N/C(=C/c2cccnc2)C(=O)O)cc1,-0.563%
11,O=C(NC1CCCC1)C1CCN(C(=O)Nc2cccc(Cl)c2)CC1,-1.38%
12,CCOc1cc(C(=S)N2CCOCC2)ccc1O,-1.42%
13,O=S(=O)(c1ccc(Br)cc1)c1nc(-c2ccccc2)oc1N1CCOCC1,4.42%
14,Cc1ccc(N/C=C/C(=O)c2ccccc2)cc1C,45.6% (active)
15,CCOc1ccc(-n2c(SCC(N)=O)nnc2-c2ccco2)cc1,-1.88%
16,COc1ccc(S(=O)(=O)N2CCN(c3ccc(F)cc3)CC2)cc1-c1noc(C)n1,10.5%
17,COc1ccc(NS(=O)(=O)c2ccc(N3CCOCC3)c(NC(=O)c3ccccc3Br)c2)cc1,-1.16%
18,CCOC(=O)c1sc(NC(=O)c2ccncc2)nc1C,0.888%
19,CCn1nccc1C(=O)Nc1ccc(Cl)c(Cl)c1,35.7% (active)
20,Cc1ccc(N(Cc2ccc(C(=O)Nc3ccccc3C(=O)NCc3ccco3)cc2)S(C)(=O)=O)cc1C,-1.16%
21,N#C[C@]1(S(=O)(=O)c2ccccc2)C[C@@H]2ON=C(c3cccc(Br)c3)[C@@H]2C1,0.173%
22,O=C(COc1ccc(Cl)cc1)NCCS(=O)(=O)N1CCN(c2ccc(F)cc2)CC1,-2.81%
23,CCC(C)n1c(-c2cc(OC)c(OC)c(OC)c2)nc2nc3ccccc3nc21 (configuration not stated),5.57%
24,Cc1cc(Cl)ccc1C(=O)C1CCCN(C(=O)c2nonc2C)C1 (configuration not stated),-0.841%
25,COc1cccc(CNc2nc(C(F)(F)F)nc3ccccc23)c1,-1.53%

row,Compound,max response
1,NS(=O)(=O)c1ccc2nc(NC(=O)CS(=O)(=O)c3ccc(F)cc3)sc2c1,1.51%
2,CCOC(=O)c1[nH]c2c(c1C)C(=O)CC(c1ccc(N(C)C)cc1)C2 (configuration not stated),25.5% (active)
3,CCSc1ccccc1C(=O)Nc1ccc2c(c1)OCO2,21.7% (active)
4,Cc1ccc(S(=O)(=O)NCCC(=O)Nc2cccc(S(N)(=O)=O)c2)cc1C,-4.85%
5,CCCCCc1ccc(-c2cn(Cc3ccc4ccccc4c3)nn2)cc1,-2.64%
6,COC(=O)c1cc(NC(=O)c2cc(C(C)(C)C)nn2Cc2cccc(C)c2)ccc1N1CCOCC1,-3.1%
7,CCOC(=O)c1sc(NC(=O)c2sc(C)nc2C)nc1C,10.2%
8,Oc1ccc(N=Nc2nccs2)c(O)c1,38% (active)
9,O=S(=O)(Cc1nnnn1-c1ccccc1)c1ccccc1,-0.262%
10,COc1ccc2c(c1)C(=C(C#N)C#N)C(=O)N2CCc1ccccc1,13.7% (active)
11,COc1ccc(C(CNC(=O)c2ccc(S(=O)(=O)Nc3ccccc3F)cc2)N(C)C)cc1 (configuration not stated),-6%
12,NC(=O)c1c(NC(=O)CSc2nnc(-c3ccco3)n2N)sc2c1CCCC2,5.01%
13,Cc1ccc(S(=O)(=O)N2CCC(=O)N([C@H](COCc3ccccc3)Cc3ccccc3)CC2)cc1,7.08%
14,Cc1[nH][nH]c(=O)c1C(c1ccc2c(c1)OCO2)c1c(C)[nH][nH]c1=O,-0.172%
15,CC(C)(C)OC(=O)NC(Cc1ccccc1)C(=O)NC(CSC1CCCCO1)C(=O)NN (configuration not stated),-1.92%
16,O=S(=O)(Cc1nnnn1-c1ccc(Br)cc1)c1ccc(F)cc1,-2.53%
17,COc1ccc(C(=O)Nc2nc(-c3ccc(S(=O)(=O)N4CCOCC4)cc3)cs2)cc1,0.36%
18,CCS(=O)(=O)N1Cc2ccccc2CC1C(=O)Nc1ccc(OC)cc1OC (configuration not stated),3.12%
19,Cc1cc(C)cc(N(CC(=O)NC2CCCC2)C(=O)CCC(=O)Nc2cc(C)on2)c1,-3.66%
20,CC1CCN(CCCNC(=O)CN2C(=O)CSc3ccc(S(=O)(=O)N4CCCCC4)cc32)CC1,-0.237%
21,O=C(CSc1nccc(=O)[nH]1)Nc1ccc(N2CCOCC2)c(Cl)c1,-2.31%
22,CCc1ccc(Nc2nnc(SCC(=O)c3ccc4c(c3)NC(=O)CO4)s2)cc1,20.5% (active)
